Results reported in PubChem BioAssay (NCATS).
Inconclusive results are not listed. Calls of active or inactive are those of the source. Unless noted, calls follow the shape of the dose curve; as a rule, active = well fitted curve in the direction sought with a large enough effect; inconclusive = small, poorly fitted or top-dose-only effect, or another doubt; inactive = no such curve, though single readings can be large; an effect the other way counts as inactive or inconclusive.

Columns and labels:
[1] = system: HIV-1 nucleocapsid protein NCp7 (binding to TG oligonucleotide); experiment: HIV Nucleocapsid (AID 346; call rule not given here;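 also: potency is read from the fitted curve at half-maximal effect; potency is for inhibitors that block NC binding and lower polarization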); conditions: HIV-1 NC / fluorescein-TGTGTGTG probe, fluorescence polarization
Outline: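 Fluorescence polarization readout: labelled TG4xF oligo (10 nM) with 100 nM nucleocapsid protein, high-salt (250mM NaCl) Hepes pH 7.5 buffer containing zinc and fresh reducing agents. Compounds added by pin tool; incubation 1 hr, room temperature.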

[2] = AP1 Signaling Pathway (AID 357; active = well fitted curve in either direction with a large enough effect, not every such curve was filed as active;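 also: ME-180 reporter cells stimulated with EGF at its EC50 level; % is scaled to controls: 0 for no effect and ±100 for the full control effect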)
Outline: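 Read-out was the 460nm/530nm emission ratio (excitation 405nm) after CCF4 loading for 2.5 hours at room temperature. Cells carried an AP-1-driven beta-lactamase reporter, were stimulated with EC50 EGF plus compound for 5 hours, and AC50 values came from titrations.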

[3] = biological target: Cytochrome P450 1A2 (Homo sapiens) (UniProt P05177); experiment: p450-cyp1a2 (AID 410; calls by dose curve; also: potency is read from the fitted curve at half-maximal effect)
Sequence of Cytochrome P450 1A2 (Homo sapiens) (P05177 whole entry, looked up): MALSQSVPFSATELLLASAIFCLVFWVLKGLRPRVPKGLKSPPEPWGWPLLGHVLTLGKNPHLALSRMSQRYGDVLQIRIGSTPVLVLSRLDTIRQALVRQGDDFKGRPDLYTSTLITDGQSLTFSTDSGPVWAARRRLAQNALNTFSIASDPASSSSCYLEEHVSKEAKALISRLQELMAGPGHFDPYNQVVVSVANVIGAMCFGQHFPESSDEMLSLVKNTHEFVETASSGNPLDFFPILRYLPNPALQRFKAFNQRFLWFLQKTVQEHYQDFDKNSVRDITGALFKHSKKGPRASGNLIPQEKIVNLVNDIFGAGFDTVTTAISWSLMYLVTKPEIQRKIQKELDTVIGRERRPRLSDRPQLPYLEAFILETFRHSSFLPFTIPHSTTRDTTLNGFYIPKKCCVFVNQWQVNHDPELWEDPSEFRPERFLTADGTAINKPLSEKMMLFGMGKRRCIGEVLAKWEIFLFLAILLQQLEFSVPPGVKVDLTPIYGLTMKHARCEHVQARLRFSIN
Outline: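 20nM CYP1A2, 100uM Luciferin-ME (=Km), 100mM KPO4; cpd 10 min RT; +NADPH regen, 60 min RT; stop/detect 20 min; luminescence. Normalized to furafylline 57 uM = full inhibition.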

[4] = Stat Signaling Pathway (AID 446; active = well fitted curve in either direction with a large enough effect, not every such curve was filed as active;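 also: ME-180 cervical cancer cells given 40 pM IL-6 alongside compound; SIE-controlled beta-lactamase reporter measured as 460/530 nm FRET emission ratio; % is scaled to controls: 0 for no effect and ±100 for the full control effect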)
Outline: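 Overnight-plated ME-180 cells bearing a STAT Inducible Element beta-lactamase reporter; 5 h co-exposure to compound and 40 pM IL-6; values normalized to 300 pM IL-6 and 125 nM JAK inhibitor controls.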

[5] = biological target: Glucocorticoid receptor (Homo sapiens) (UniProt P04150); experiment: GR-EFC Redistribution (AID 451; calls by dose curve; also: potency is read from the fitted curve at half-maximal effect); conditions: CHO-K1 GR-EFC translocation, beta-gal luminescence, 2 h
Sequence of Glucocorticoid receptor (Homo sapiens) (P04150 whole entry, looked up, the tested form may be a part): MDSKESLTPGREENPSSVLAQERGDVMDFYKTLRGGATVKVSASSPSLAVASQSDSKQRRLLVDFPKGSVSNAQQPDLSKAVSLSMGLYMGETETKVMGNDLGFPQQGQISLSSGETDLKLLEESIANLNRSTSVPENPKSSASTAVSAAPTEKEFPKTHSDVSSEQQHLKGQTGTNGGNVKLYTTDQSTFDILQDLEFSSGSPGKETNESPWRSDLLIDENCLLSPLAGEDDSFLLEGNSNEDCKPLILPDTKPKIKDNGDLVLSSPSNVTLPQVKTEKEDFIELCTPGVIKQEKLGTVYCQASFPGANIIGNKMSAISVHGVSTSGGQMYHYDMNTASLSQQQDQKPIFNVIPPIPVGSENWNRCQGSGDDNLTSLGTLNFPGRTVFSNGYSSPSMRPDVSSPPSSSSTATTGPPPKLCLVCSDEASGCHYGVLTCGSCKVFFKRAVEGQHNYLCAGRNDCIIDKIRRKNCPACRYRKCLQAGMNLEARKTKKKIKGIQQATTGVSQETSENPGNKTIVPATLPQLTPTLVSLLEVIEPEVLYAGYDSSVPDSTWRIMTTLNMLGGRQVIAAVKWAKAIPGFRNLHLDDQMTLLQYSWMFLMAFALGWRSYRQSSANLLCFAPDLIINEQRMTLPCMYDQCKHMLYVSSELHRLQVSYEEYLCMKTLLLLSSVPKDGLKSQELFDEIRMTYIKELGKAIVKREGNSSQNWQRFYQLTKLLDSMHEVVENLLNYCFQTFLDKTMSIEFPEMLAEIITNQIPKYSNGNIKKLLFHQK
Outline: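 CHO-K1 cells expressing nuclear EA and GR-ED fragments of b-gal; compounds titrated up to 46 uM final, 2 h at 37 C. GR nuclear translocation read as complemented b-gal luminescence after 1 h RT detection.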

[6] = biological target: Mitogen-activated protein kinase 10 (Mus musculus) (UniProt Q61831); experiment: JNK3 AlphaScreen Assay (AID 530; active = well fitted curve in either direction with a large enough effect, not every such curve was filed as active;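 also: kinase came from lysate of stimulated human HepG2 cells; signal reports phosphorylation of biotinylated GST-cJun 1-79 at Ser73 with 10 µM ATP; % is scaled to controls: 0 for no effect and ±100 for the full control effect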)
Outline: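 HepG2 lysate (IL-1b/TNFa pre-activated) + biotin-GST-cJun 1-79 + anti-pSer73 cJun; cpd titration, 15 min RT; ATP 10 uM start; Tris pH 7.6, MgCl2, DTT, vanadate; beads in EDTA buffer; AlphaScreen.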

[7] = biological target: Cytochrome P450 3A4 (Homo sapiens) (UniProt P08684); experiment: qHTS Assay for Activators of Cytochrome P450 3A4 (AID 885); also: nearly all actives have a fitted effect of over 65% in size
Sequence of Cytochrome P450 3A4 (Homo sapiens) (P08684 whole entry, looked up): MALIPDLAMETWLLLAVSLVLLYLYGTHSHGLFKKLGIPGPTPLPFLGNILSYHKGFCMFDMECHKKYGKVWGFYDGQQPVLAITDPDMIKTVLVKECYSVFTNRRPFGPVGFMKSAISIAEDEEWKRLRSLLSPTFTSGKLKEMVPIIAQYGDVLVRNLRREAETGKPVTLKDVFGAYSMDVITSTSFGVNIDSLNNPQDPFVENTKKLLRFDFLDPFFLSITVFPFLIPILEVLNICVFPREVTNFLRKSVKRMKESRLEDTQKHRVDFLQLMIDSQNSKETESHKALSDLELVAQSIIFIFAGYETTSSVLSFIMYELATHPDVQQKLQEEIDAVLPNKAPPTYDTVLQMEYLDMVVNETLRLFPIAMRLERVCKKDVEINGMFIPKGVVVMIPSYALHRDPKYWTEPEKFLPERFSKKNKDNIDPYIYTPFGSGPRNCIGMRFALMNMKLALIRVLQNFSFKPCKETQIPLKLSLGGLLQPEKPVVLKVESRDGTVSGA
Outline: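 Using 20nM recombinant human CYP3A4 in potassium phosphate (200mM), substrate Luciferin-PPXE at 25uM, luminescent luciferin detection followed a 60-min RT NADPH reaction; data scaled to 57 uM ketoconazole.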

[8] = Primary qHTS for small molecule stabilizers of the endoplasmic reticulum resident proteome: Secreted ER Calcium Modulated Protein (SERCaMP) assay (AID 1508630); also: % is scaled to controls: 0 for no effect and ±100 for the full control effect
Outline: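 The SH-SY5Y reporter protocol was run at 3 concentrations up to 38.3 uM (primary) or 11 concentrations (follow-up): 16 h compound, 100 nM thapsigargin for 4 h, then extracellular luciferase luminescence.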

[9] = biological target: Glucocorticoid receptor (Homo sapiens) (UniProt P04150); experiment: GR-GFP Redistribution (AID 450;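 active = compounds whose dose series gives a full or clear partial fitted curve of increased nuclear translocation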; also: potency is read from the fitted curve at half-maximal effect); conditions: U2OS GR-GFP nuclear translocation, laser cytometry, 2 h
[10] = biological target: 3',5'-cyclic-AMP phosphodiesterase 4B (Homo sapiens) (UniProt Q07343); experiment: qHTS Assay for Inhibitors of PDE-IV (AID 607; active = well fitted activation curve with a large enough effect in the main read-out, with a control signal flat, not every such curve was filed as active; also: % of control where 0% means no effect)
Sequence of 3',5'-cyclic-AMP phosphodiesterase 4B (Homo sapiens) (Q07343 whole entry, looked up): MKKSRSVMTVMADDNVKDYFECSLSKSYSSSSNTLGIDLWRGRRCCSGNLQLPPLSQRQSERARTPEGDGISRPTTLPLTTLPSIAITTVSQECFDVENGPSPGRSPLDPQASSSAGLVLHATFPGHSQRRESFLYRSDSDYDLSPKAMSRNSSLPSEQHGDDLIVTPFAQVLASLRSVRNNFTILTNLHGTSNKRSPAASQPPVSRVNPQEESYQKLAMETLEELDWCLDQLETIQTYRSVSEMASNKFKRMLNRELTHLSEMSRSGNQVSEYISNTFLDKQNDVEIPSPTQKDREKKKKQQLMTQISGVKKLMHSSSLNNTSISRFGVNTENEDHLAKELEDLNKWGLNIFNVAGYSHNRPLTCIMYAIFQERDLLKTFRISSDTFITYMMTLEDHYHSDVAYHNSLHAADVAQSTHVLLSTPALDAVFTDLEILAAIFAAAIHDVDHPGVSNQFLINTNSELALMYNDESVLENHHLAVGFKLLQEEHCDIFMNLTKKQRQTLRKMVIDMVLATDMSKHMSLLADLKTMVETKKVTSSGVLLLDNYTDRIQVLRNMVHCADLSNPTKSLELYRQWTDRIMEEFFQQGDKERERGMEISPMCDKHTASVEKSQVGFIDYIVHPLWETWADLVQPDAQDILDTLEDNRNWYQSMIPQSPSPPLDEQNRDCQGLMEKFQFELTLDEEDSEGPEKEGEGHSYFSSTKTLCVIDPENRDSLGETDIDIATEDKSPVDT
Outline: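 Live HEK293 cells with a modified cyclic nucleotide-gated (CNG) channel report intracellular cAMP via membrane-potential dye fluorescence (ex 535/em 590 nm). Endogenous PDE-IV was targeted. Compounds were tested at up to 22.9 uM final; RO 20-1724 100 uM served as control.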

[11] = biological target: Cytochrome P450 2C9 (Homo sapiens) (UniProt P11712); experiment: qHTS Assay for Inhibitors and Substrates of Cytochrome P450 2C9 (AID 883); also: potency is read from the fitted curve at half-maximal effect; nearly all actives have a fitted effect of over 60% in size
Sequence of Cytochrome P450 2C9 (Homo sapiens) (P11712 whole entry, looked up): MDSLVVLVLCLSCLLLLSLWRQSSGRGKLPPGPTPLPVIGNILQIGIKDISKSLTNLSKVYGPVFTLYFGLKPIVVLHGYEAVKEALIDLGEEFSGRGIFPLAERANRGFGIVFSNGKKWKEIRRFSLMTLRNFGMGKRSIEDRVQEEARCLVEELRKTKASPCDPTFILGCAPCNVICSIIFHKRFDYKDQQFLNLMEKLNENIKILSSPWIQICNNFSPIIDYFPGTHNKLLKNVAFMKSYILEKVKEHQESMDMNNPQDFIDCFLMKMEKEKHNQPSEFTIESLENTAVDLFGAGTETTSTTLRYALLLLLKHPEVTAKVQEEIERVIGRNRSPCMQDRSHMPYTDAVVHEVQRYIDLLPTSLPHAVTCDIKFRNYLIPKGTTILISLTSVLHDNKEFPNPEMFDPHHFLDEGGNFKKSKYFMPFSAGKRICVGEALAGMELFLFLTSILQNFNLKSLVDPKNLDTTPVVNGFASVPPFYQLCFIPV
Outline: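 10nM CYP2C9 + 100uM Luciferin-H (=KM), 25mM KPO4; cpd 10 min 37C; NADPH regen, 60 min 37C; stop/detect with P450 Glo-Buffer 20 min; luminescence. Norm. to 57uM sulphaphenazole as full inhibition.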

[12] = biological target: Ubiquitin carboxyl-terminal hydrolase 1 (Homo sapiens) (UniProt O94782); experiment: Inhibitors of USP1/UAF1: Pilot qHTS (AID 504865);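 also: rhodamine fluorescence freed from ubiquitin-rhodamine substrate followed over time; top concentration of the series differs between compounds; % is scaled to controls: 0 for no effect and ±100 for the full control effect; nearly all actives have a fitted effect of over 35% in size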
Sequence of Ubiquitin carboxyl-terminal hydrolase 1 (Homo sapiens) (O94782 whole entry, looked up): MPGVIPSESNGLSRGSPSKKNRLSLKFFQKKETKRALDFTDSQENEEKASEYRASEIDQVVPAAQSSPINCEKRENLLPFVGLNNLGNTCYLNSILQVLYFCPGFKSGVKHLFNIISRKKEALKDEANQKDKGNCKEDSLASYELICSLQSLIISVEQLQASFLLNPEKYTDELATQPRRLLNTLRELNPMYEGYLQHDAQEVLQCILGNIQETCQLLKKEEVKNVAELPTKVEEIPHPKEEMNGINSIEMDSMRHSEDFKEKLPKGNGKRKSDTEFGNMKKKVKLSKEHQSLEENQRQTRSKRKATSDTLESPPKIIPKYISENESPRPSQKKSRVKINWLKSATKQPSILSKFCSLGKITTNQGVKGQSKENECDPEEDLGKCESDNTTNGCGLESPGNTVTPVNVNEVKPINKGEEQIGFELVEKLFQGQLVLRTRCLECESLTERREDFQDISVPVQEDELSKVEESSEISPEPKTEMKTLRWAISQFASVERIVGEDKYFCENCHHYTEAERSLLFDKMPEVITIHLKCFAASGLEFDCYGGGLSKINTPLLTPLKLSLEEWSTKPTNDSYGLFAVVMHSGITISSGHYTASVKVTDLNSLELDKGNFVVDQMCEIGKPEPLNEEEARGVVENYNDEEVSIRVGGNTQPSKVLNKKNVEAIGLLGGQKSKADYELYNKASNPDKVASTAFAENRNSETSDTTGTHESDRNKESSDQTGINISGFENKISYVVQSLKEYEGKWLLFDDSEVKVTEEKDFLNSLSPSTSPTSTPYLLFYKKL
Outline: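 1nM USP1/UAF1 + cpd, 15 min RT; start w/ Ub-Rho 150nM final; kinetic FL 480/540 nm, 6 reads q60 s. Buffer 50mM HEPES pH 7.8, 0.5mM EDTA, 1mM TCEP, 0.01% Tween-20, 0.1 mg/ml BSA.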

[13] = biological target: DNA dC->dU-editing enzyme APOBEC-3G (Homo sapiens) (UniProt Q9HC16); experiment: qHTS for inhibitors of Vif-A3G interactions: Validation (AID 588379); also: 0% is about no effect
Sequence of DNA dC->dU-editing enzyme APOBEC-3G (Homo sapiens) (Q9HC16 whole entry, looked up): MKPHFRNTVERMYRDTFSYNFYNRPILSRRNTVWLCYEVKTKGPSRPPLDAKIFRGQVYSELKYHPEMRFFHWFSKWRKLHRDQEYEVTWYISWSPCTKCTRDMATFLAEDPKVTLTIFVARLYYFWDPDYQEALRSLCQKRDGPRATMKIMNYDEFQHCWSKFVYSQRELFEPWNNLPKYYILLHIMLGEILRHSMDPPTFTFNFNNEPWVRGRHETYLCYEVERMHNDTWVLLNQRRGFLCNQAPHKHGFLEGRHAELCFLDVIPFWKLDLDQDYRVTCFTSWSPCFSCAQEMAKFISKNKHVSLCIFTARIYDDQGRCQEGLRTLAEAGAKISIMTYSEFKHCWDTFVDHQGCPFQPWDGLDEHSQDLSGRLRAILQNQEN
Outline: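 Yellow fluorescence (Ex 488, Em 500-530) of Vif-coexpressing HeLa A3G-eYFP cells, scanned by Acumen cytometer, reports blocked A3G degradation. Cells plated at 700/well overnight at 37 deg C before compound addition, then a further overnight compound incubation at 37 deg C.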

[14] = Cytotoxicity counterscreen for inhibitors of SARS-CoV-2 cell entry (AID 1645845; calls by dose curve; also: % is scaled to controls: 0 for no effect and ±100 for the full control effect; nearly all actives have a fitted effect of over 50% in size); conditions: outcome: dose series up to 57.1 µM unless noted
Outline: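 Counterscreen run in the same HEK293-ACE2 line as the pseudotyped-particle entry assay, without particles. Viability after 48 h at 37 C was read as ATP luminescence, scaled between cell-containing and cell-free wells.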

[15] = Primary qHTS to identify inhibitors of SARS-CoV-2 cell entry (AID 1645846; calls by dose curve; also: nearly all actives have a fitted effect of over 45% in size); conditions: SARS-CoV-2 pseudovirus cell entry assay, luminescence; activity change, negative = inhibition: at 57.1 µM (top of the series) unless noted
Outline: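 HEK293-ACE2 (Expi293F, stable hACE2), 1500 cells/well, o/n 37C; cpd 23 nL pin, 1 h; MLV-PP w/ SARS-CoV-2-S (Wuhan-Hu-1, Δ19 C-term); 48 h 37C; Bright-Glo luminescence; normalized vs S-PP and bald PP.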

[16] = biological target: Glutathione peroxidase 1 (Homo sapiens) (UniProt P07203); experiment: Primary qHTS Assay for Inhibitors of Recombinant Selenoprotein Glutathione Peroxidase 1 (GPX1) (AID 1845191); also: nearly all actives have a fitted effect of over 65% in size
Sequence of Glutathione peroxidase 1 (Homo sapiens) (P07203 whole entry, looked up): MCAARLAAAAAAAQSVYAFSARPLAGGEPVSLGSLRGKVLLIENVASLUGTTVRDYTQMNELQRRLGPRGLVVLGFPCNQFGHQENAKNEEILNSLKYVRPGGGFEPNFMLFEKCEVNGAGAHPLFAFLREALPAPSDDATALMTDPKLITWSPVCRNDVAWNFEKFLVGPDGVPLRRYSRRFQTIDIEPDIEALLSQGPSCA
Outline: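 GR-coupled readout: NADPH consumption tracked by fluorescence, ex 340/em 450 nm, at t=0 and after 15 min at RT. Final mix 10 nM GPX1, 1 mM GSH, 0.5 mM CHP, 0.5 mM NADPH, 100 nM GR, 0.01% BSA, following 30 min enzyme–compound preincubation.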

[17] = biological target: Phospholipid hydroperoxide glutathione peroxidase GPX4 (Homo sapiens) (UniProt P36969); experiment: Primary qHTS Assay for Inhibitors of Recombinant Selenoprotein Glutathione Peroxidase 4 (GPX4) (AID 1845192); also: % is scaled to controls: 0 for no effect and ±100 for the full control effect; nearly all actives have a fitted effect of over 65% in size
Outline: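 Steps: GPX4 plus compound, 30 min RT; add GR/GSH/NADPH master mix; start with cumene hydroperoxide; read 340/450 nm fluorescence at 0 and 15 min. Finals were 200 nM GPX4, 1 mM GSH, 0.5 mM CHP, 0.5 mM NADPH, 100 nM GR.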

[18] = qHTS drug screen for cell cycle checkpoint inhibitors in PARPi-resistant BRCA-mutant ovarian cancer cell lines. (AID 1963452; calls by dose curve); conditions: PEO1/OlaR viability, CellTiter-Glo luminescence, 96 h, stronger effect = lower value
Outline: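 PEO1, PEO4 and PEO1/OlaR ovarian cancer cells, 600 per well, exposed 96 h at 37C to a dilution series. Viability read by CellTiter-Glo luminescence, normalized to DMSO and empty wells; activity summarized as Z-AUC.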

[19] = biological target: Lysosomal acid glucosylceramidase (Homo sapiens) (UniProt P04062); experiment: Glucocerebrosidase-p2 (AID 348; in the data active = potency below about 10 µM; also: potency is read from the fitted curve at half-maximal effect); conditions: purified GBA, blue fluorogenic substrate, 40 min
Sequence of Lysosomal acid glucosylceramidase (Homo sapiens) (P04062 whole entry, looked up): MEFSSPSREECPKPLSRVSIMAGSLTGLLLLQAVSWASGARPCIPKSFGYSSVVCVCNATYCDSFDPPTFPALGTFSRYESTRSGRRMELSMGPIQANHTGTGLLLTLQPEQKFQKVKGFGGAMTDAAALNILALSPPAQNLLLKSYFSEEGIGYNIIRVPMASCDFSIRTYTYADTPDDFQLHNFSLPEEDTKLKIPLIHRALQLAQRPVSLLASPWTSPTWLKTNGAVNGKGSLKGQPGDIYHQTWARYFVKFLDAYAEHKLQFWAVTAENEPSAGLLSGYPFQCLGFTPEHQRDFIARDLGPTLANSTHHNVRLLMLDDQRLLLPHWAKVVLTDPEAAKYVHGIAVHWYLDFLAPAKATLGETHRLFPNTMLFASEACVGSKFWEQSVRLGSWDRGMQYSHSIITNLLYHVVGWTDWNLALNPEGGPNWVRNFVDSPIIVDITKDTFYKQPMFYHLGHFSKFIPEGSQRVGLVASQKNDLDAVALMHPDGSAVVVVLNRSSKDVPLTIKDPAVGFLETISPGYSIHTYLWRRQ
Outline: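 Normal human glucocerebrosidase (0.2 nM) with blue fluorogenic substrate (80 uM final) in citrate/phosphate pH 5.9 with 10mM sodium taurocholate, 0.01% tween-20; 40 min RT, NaOH/glycine stop; fluorescence Ex 365/Em 440; AC50 from a titration from 0.6 nM upwards.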

[20] = NFAT Signaling Pathway (AID 444; active = well fitted curve in either direction with a large enough effect, not every such curve was filed as active); conditions: Jurkat NFAT-bla M1, carbachol, beta-lactamase ratio, 5 h; at 7.69 µM (top of the series)
Outline: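 Jurkat cells with NFAT-driven β-lactamase reporter and co-expressed M1 receptor, stimulated with carbachol (final 1 uM, ~EC50), compound titration, 5 h at 37 °C. CCF4 loaded 1 h at RT; 460/530 nm ratio gave %activity and AC50.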

[21] = qHTS Assay for Lipid Storage Modulators (AID 1519; calls by dose curve); conditions: Drosophila S3 cells, BODIPY lipid droplet/cell ratio, laser cytometry, cells loaded with oleic acid
Outline: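 Cells seeded at 5,000 per well were treated with compounds over a concentration series and loaded with oleic acid (400 uM, as added). Lipid droplet fluorescence (488 nm excitation, 500-530 nm channel) was read by laser-scanning cytometry and normalized to 20 uM Triacsin C.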

O=C(Nc1cccc(F)c1)N1CCCC2(CCN(C(=O)Oc3ccccc3)CC2)C1
inactive: Potency [1] > 20 µM | outcome [2] | outcome [4] | Potency [5] > 46 µM | outcome [6] | Potency [7] | outcome [8]
active: Potency [3] 10 µM

O=C(O)C1=CCCN(CCOC(c2ccc(C(F)(F)F)cc2)c2ccc(C(F)(F)F)cc2)C1
inactive: Potency [9] > 46 µM | Potency [5] > 46 µM | Potency [10] | Potency [7] | Potency [12] | outcome [13] | outcome [8] | Potency [14] | Potency [16] | Potency [17] | Z-AUC [18] -1.16
-6.97%: activity change, negative = inhibition [15]
-0.857: Z-AUC ([18]; measured here: PEO1 parental Z-AUC)
-0.457: Z-AUC ([18]; measured here: PEO4 Z-AUC)
active: Potency [11] 2.51 µM

c1cnc(N2CC3(CCNCC3)C2)nc1
11.6%: max response ([21]; measured here: cell count channel max response)
15.7%: max response ([21]; measured here: lipid channel max response)
inactive: Potency [19] > 11.4 µM | outcome [2] | activity change, negative = inhibition [20] -1.58% | outcome [4] | Potency [5] > 46 µM | outcome [6] | Potency [10] | activity change, negative = inhibition ([21]; at 57.5 µM (top of the series)) 1.55% | outcome [8]

O=C(Oc1ccccc1)N1CCC2(CC1)CN(Cc1ccncc1)C2
active: Potency [3] 10 µM | Potency [11] 3.16 µM
inactive: Potency [1] > 20 µM | Potency [19] > 11.4 µM | outcome [2] | outcome [4] | Potency [5] > 46 µM | outcome [6] | Potency [10] | Potency [7] | outcome [8]
